Over roughly 16,000 sequences, “rpm ratio (pull-down/input)” has its median near 0.5; the highest 2% begin near 5.5. Shown is part of a subset that was picked to be rich in the highest values.

Data on 33 sequences can be found in paper PMC12820563, “FoxP3 forms a head-to-head dimer in vivo and stabilizes its multimerization on adjacent microsatellites”.

The experiment addresses T1, MBP-FoxP3dN (Mus musculus, UniProt Q99JB6 188-423).
T1 sequence: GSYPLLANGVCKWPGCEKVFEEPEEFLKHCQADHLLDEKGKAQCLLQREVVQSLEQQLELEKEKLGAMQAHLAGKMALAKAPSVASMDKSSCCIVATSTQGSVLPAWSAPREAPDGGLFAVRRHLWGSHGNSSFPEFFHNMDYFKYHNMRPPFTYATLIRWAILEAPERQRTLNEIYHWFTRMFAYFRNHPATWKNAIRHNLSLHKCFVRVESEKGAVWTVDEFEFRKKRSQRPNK
Briefly: PD-seq (MBP pull-down with sequencing); 20 mM Tris-HCl pH 7.5, 100 mM NaCl, 1.5 mM MgCl2, 0.4 uM protein, 0.1 uM dsDNA library, 30 min, room temperature, amylose pull-down; high values mean tight binding. The settings on record: protein: recombinant; tags: His6-MBP; chain copies: 2; dsDNA, one strand shown. A digest of the protocol: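 Binding is reads-per-million enrichment of pull-down over input, with replicates pooled. It comes from 30 min room-temperature incubation in Tris pH 7.5 buffer with NaCl and MgCl2 of 0.4 µM His6-MBP-tagged, N-terminally truncated mouse FoxP3 or FoxP1 fragment from E. coli with 0.1 µM Klenow-filled degenerate double-stranded DNA library, followed by amylose resin capture, three washes and Illumina sequencing of the released DNA.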
“GATGATTGTTCTCCCAGCTGATGAATTCTTTAGTTCGAGTAAACAAATTTTCCTAATCTTTCTGTTCAAGCGCCATCTAC”: the binding signal was 0.297 RPM ratio (pull-down/input). As for “GATGATTGTTCTCCCAGCTGATGAATTAGAGAGTTCGAGTAAACAAATTTTCCTAATCTTTCTGTTCAAGCGCCATCTAC”, the figure is 0.399 RPM ratio (pull-down/input). As for “GATGATTGTTCTCCCAGCTGATGAATTCGGTCATTCGAGTAAACAAATTTTCCTAATCTTTCTGTTCAAGCGCCATCTAC”, the figure is 0.728 RPM ratio (pull-down/input). As for “GATGATTGTTCTCCCAGCTGATGAATTCCCATTTTCGAGTAAACAAATTTTCCTAATCTTTCTGTTCAAGCGCCATCTAC”, the figure is 0.336 RPM ratio (pull-down/input). Consider “GATGATTGTTCTCCCAGCTGATGAATTGTTAGATTCGAGTAAACAAATTTTCCTAATCTTTCTGTTCAAGCGCCATCTAC”, for which the binding signal is 0.635 RPM ratio (pull-down/input). The figure for “GATGATTGTTCTCCCAGCTGATGAATTTTGTACGTCGAGTAAACAAATTTTCCTAATCTTTCTGTTCAAGCGCCATCTAC” is 1.18 RPM ratio (pull-down/input); for “GATGATTGTTCTCCCAGCTGATGAATTGGCATTCTCGAGTAAACAAATTTTCCTAATCTTTCTGTTCAAGCGCCATCTAC” it is 3.49 RPM ratio (pull-down/input). As for “GATGATTGTTCTCCCAGCTGATGAATTGAGTATATCGAGTAAACAAATTTTCCTAATCTTTCTGTTCAAGCGCCATCTAC”, the figure is 1.7 RPM ratio (pull-down/input); as for “GATGATTGTTCTCCCAGCTGATGAATTTTTGGGGTCGAGTAAACAAATTTTCCTAATCTTTCTGTTCAAGCGCCATCTAC”, 0.233 RPM ratio (pull-down/input). As to “GATGATTGTTCTCCCAGCTGATGAATTACAACCGTCGAGTAAACAAATTTTCCTAATCTTTCTGTTCAAGCGCCATCTAC”, the binding signal was 0.497 RPM ratio (pull-down/input). In the case of “GATGATTGTTCTCCCAGCTGATGAATTCTCGCATTCGAGTAAACAAATTTTCCTAATCTTTCTGTTCAAGCGCCATCTAC”, the binding signal is 5.82 RPM ratio (pull-down/input).

Turning to “GATGATTGTTCTCCCAGCTGATGAATTCGGCCATTCGAGTAAACAAATTTTCCTAATCTTTCTGTTCAAGCGCCATCTAC”, the binding signal is 3.92 RPM ratio (pull-down/input). Consider “GATGATTGTTCTCCCAGCTGATGAATTTCGCCATTCGAGTAAACAAATTTTCCTAATCTTTCTGTTCAAGCGCCATCTAC”, for which the binding signal was 5.04 RPM ratio (pull-down/input). The figure for “GATGATTGTTCTCCCAGCTGATGAATTGCGCATGTCGAGTAAACAAATTTTCCTAATCTTTCTGTTCAAGCGCCATCTAC” is 6.5 RPM ratio (pull-down/input); for “GATGATTGTTCTCCCAGCTGATGAATTAGTTACATCGAGTAAACAAATTTTCCTAATCTTTCTGTTCAAGCGCCATCTAC” it is 0.891 RPM ratio (pull-down/input); for “GATGATTGTTCTCCCAGCTGATGAATTTAAGTGCTCGAGTAAACAAATTTTCCTAATCTTTCTGTTCAAGCGCCATCTAC” it is 0.628 RPM ratio (pull-down/input). Turning to “GATGATTGTTCTCCCAGCTGATGAATTCTTTTTTTCGAGTAAACAAATTTTCCTAATCTTTCTGTTCAAGCGCCATCTAC”, the binding signal was 0.311 RPM ratio (pull-down/input).

“GATGATTGTTCTCCCAGCTGATGAATTCTGTGCATCGAGTAAACAAATTTTCCTAATCTTTCTGTTCAAGCGCCATCTAC”: the binding signal is 1.52 RPM ratio (pull-down/input). The figure for “GATGATTGTTCTCCCAGCTGATGAATTTTGCGTCTCGAGTAAACAAATTTTCCTAATCTTTCTGTTCAAGCGCCATCTAC” is 5.4 RPM ratio (pull-down/input). As for “GATGATTGTTCTCCCAGCTGATGAATTTGCTGTGTCGAGTAAACAAATTTTCCTAATCTTTCTGTTCAAGCGCCATCTAC”, the figure is 6.29 RPM ratio (pull-down/input); as for “GATGATTGTTCTCCCAGCTGATGAATTCCGCAACTCGAGTAAACAAATTTTCCTAATCTTTCTGTTCAAGCGCCATCTAC”, 6.11 RPM ratio (pull-down/input). The figure for “GATGATTGTTCTCCCAGCTGATGAATTGCAAGCGTCGAGTAAACAAATTTTCCTAATCTTTCTGTTCAAGCGCCATCTAC” is 0.974 RPM ratio (pull-down/input); for “GATGATTGTTCTCCCAGCTGATGAATTCGCCGCATCGAGTAAACAAATTTTCCTAATCTTTCTGTTCAAGCGCCATCTAC” it is 0.966 RPM ratio (pull-down/input). For the sequence “GATGATTGTTCTCCCAGCTGATGAATTACGTGCCTCGAGTAAACAAATTTTCCTAATCTTTCTGTTCAAGCGCCATCTAC”, the binding signal is 0.855 RPM ratio (pull-down/input). The figure for “GATGATTGTTCTCCCAGCTGATGAATTGCCATCCTCGAGTAAACAAATTTTCCTAATCTTTCTGTTCAAGCGCCATCTAC” is 0.935 RPM ratio (pull-down/input); for “GATGATTGTTCTCCCAGCTGATGAATTGGTTATTTCGAGTAAACAAATTTTCCTAATCTTTCTGTTCAAGCGCCATCTAC” it is 3.1 RPM ratio (pull-down/input); for “GATGATTGTTCTCCCAGCTGATGAATTATAAGATTCGAGTAAACAAATTTTCCTAATCTTTCTGTTCAAGCGCCATCTAC” it is 0.351 RPM ratio (pull-down/input). The figure for “GATGATTGTTCTCCCAGCTGATGAATTGTGTCCTTCGAGTAAACAAATTTTCCTAATCTTTCTGTTCAAGCGCCATCTAC” is 1.89 RPM ratio (pull-down/input); for “GATGATTGTTCTCCCAGCTGATGAATTTGTAGTATCGAGTAAACAAATTTTCCTAATCTTTCTGTTCAAGCGCCATCTAC” it is 5.7 RPM ratio (pull-down/input). On to “GATGATTGTTCTCCCAGCTGATGAATTGCATTTCTCGAGTAAACAAATTTTCCTAATCTTTCTGTTCAAGCGCCATCTAC”, for which the binding signal is 2.75 RPM ratio (pull-down/input).

Consider “GATGATTGTTCTCCCAGCTGATGAATTTGCAGCTTCGAGTAAACAAATTTTCCTAATCTTTCTGTTCAAGCGCCATCTAC”, for which the binding signal was 1.22 RPM ratio (pull-down/input).

In the case of “GATGATTGTTCTCCCAGCTGATGAATTGCCTCTCTCGAGTAAACAAATTTTCCTAATCTTTCTGTTCAAGCGCCATCTAC”, the binding signal is 1.04 RPM ratio (pull-down/input). As for “GATGATTGTTCTCCCAGCTGATGAATTTCTATGCTCGAGTAAACAAATTTTCCTAATCTTTCTGTTCAAGCGCCATCTAC”, the figure is 0.385 RPM ratio (pull-down/input).
